Test results as given in PubChem BioAssay (NCI).
Compounds without any hit were thinned out: in the full panel of roughly 79,000, 15% have a hit. Activity calls are given as the source filed them. Rule as the data show it: active = growth inhibition above about 70%; inactive = the rest.

How the values were obtained:
[1] = NCI Yeast Anticancer Drug Screen. Data for the rad52 strain (AID 147);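 also: 0% = growth of vehicle-treated control cultures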; settings: S. cerevisiae rad52 mutant growth inhibition, active compounds read high
Method in brief: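 Here a repair-compromised yeast strain receives each compound; its growth is then quantified and normalised to vehicle-only controls.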

[2] = NCI Yeast Anticancer Drug Screen. Data for the rad50EPP+ strain (AID 151);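 also: 0% = growth of vehicle-treated control cultures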; settings: S. cerevisiae rad50 mutant strain, active compounds read high
Method in brief: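 Read-out is yeast growth inhibition relative to vehicle; cells used were the rad50EPP+ strain.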

[3] = NCI Yeast Anticancer Drug Screen. Data for the mgt1 strain (AID 153); settings: S. cerevisiae mgt1 mutant growth inhibition, active compounds read high
Method in brief: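 Measured: inhibition of mgt1 yeast growth by compound, normalized to vehicle-treated cultures.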

[4] = NCI Yeast Anticancer Drug Screen. Data for the rad50 strain (AID 155);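 also: 0% = growth of vehicle-only cultures of the same strain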; settings: S. cerevisiae rad50 strain growth inhibition, active compounds read high
Method in brief: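 A DNA repair-deficient yeast mutant serves as the test organism; compound-induced growth inhibition is calculated against vehicle-treated cells.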

[5] = NCI Yeast Anticancer Drug Screen. Data for the mec2-1 strain (AID 157); settings: S. cerevisiae mec2-1 strain, active compounds read high
Method in brief: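 Using mec2-1 yeast: add compound, measure growth, express inhibition versus vehicle-treated cultures.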

[6] = NCI Yeast Anticancer Drug Screen. Data for the rad14 strain (AID 159);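 also: 0% = growth of vehicle-treated control cultures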; settings: S. cerevisiae rad14 strain growth inhibition, active compounds read high
Method in brief: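 Vehicle-treated cultures served as the baseline for growth inhibition of a DNA repair-mutant yeast strain exposed to each compound.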

[7] = NCI Yeast Anticancer Drug Screen. Data for the sgs1 mgt1 strain (AID 161);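 also: 0% = growth of cultures given vehicle only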; settings: S. cerevisiae sgs1 mgt1 strain, active compounds read high
Method in brief: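 Yeast cells carrying a defined DNA-repair defect were exposed to test compounds. Growth inhibition was measured relative to vehicle-treated controls.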

[8] = NCI Yeast Anticancer Drug Screen. Data for the CLN2oe strain (AID 163);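 also: 0% = growth of vehicle-only control cultures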; settings: S. cerevisiae CLN2oe strain, active compounds read high
Method in brief: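 Whole-cell yeast growth assay. A strain engineered for altered cell-cycle control received compound, and inhibition relative to vehicle-treated cultures was recorded.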

[9] = NCI Yeast Anticancer Drug Screen. Data for the cln2 rad14 strain (AID 165);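 also: 0% = growth equal to vehicle treated cultures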; settings: S. cerevisiae cln2 rad14 strain, active compounds read high
Method in brief: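 Yeast strain cln2 rad14, bearing defects in cell cycle control and DNA repair, serves as the test system; values reflect growth inhibition compared with vehicle.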

[10] = NCI Yeast Anticancer Drug Screen. Data for the bub3 strain (AID 167); settings: S. cerevisiae bub3 mutant strain, active compounds read high
Method in brief: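 Inhibition values come from growth of compound-treated mutant yeast normalised to vehicle-treated controls.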

[11] = NCI Yeast Anticancer Drug Screen. Data for the wt2 strain (AID 169);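 also: 0% = growth of vehicle-treated yeast cultures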; settings: S. cerevisiae wt2 strain growth inhibition, active compounds read high
Method in brief: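 Treated yeast vs. vehicle-treated yeast: growth inhibition determined.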

[12] = NCI Yeast Anticancer Drug Screen. Data for the mlh1 strain (AID 171);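 also: 0% = growth of vehicle-treated control cultures of the same strain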; settings: S. cerevisiae mlh1 strain growth inhibition, active compounds read high
Method in brief: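 A yeast strain with a defined genetic lesion serves as the test organism. Cultures receive compound or vehicle, and growth is measured.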

[13] = NCI Yeast Anticancer Drug Screen. Data for the sgs1 strain (AID 173);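 also: 0% = growth of vehicle-only control cultures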; settings: S. cerevisiae sgs1 mutant, active compounds read high
Method in brief: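 A genetically defined yeast mutant is incubated with the test compound, and its growth is compared to that of the same strain given vehicle.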

[14] = NCI Yeast Anticancer Drug Screen. Data for the mlh1 rad18 strain (AID 175); settings: S. cerevisiae mlh1 rad18 strain growth inhibition, active compounds read high
Method in brief: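 Steps: expose repair-defective yeast to compound; measure growth; express inhibition against vehicle-treated controls.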

[15] = NCI Yeast Anticancer Drug Screen. Data for the rad18 strain (AID 177); settings: S. cerevisiae rad18 mutant growth inhibition, active compounds read high
Method in brief: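 Measured value is growth inhibition of a yeast strain bearing a DNA repair alteration, referenced to vehicle-treated cells.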

[16] = NCI Yeast Anticancer Drug Screen. Data for the wt1 strain (AID 149);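 also: 0% = growth of vehicle-treated wt1 cultures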; settings: S. cerevisiae wt1 strain (SPY 50644) growth inhibition, active compounds read high
Method in brief: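 Vehicle-normalised growth inhibition; strain wt1; compound exposure.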

[17] = at 5.0 µM (retest, dose inferred, filed as 0.5)
[18] = at 50.0 µM (retest, dose inferred, filed as 5.0)

Measured: growth inhibition

COC(=O)Nc1cn2ccc(C(Cl)=C(Cl)Cl)cc2n1
inactive: [1]; at 1.2 µM -12% | [1]; at 3.7 µM -17% | [1]; at 11.0 µM -21% | [1]; at 33.0 µM -33% | [1]; at 100.0 µM -16% | [2]; at 1.2 µM -27% | [2]; at 3.7 µM -19% | [2]; at 11.0 µM -32% | [2]; at 33.0 µM -27% | [2]; at 100.0 µM -28% | [3]; at 1.2 µM -21% | [3]; at 3.7 µM -17% | [3]; at 11.0 µM -29% | [3]; at 33.0 µM -24% | [3]; at 100.0 µM -22% | [4]; at 1.2 µM -22% | [4]; at 3.7 µM -32% | [4]; [17] 21% | [4]; at 11.0 µM -35% | [4]; at 33.0 µM -36% | [4]; [18] 29% | [4]; at 50.0 µM -4.2% | [4]; at 100.0 µM -32% | [5]; at 1.2 µM 4% | [5]; at 3.7 µM -5% | [5]; [17] 17% | [5]; at 11.0 µM 5% | [5]; at 33.0 µM 3% | [5]; [18] 15% | [5]; at 50.0 µM -9.5% | [5]; at 100.0 µM -4% | [6]; at 1.2 µM 18% | [6]; at 3.7 µM -11% | [6]; at 11.0 µM 1% | [6]; at 33.0 µM -13% | [6]; at 100.0 µM -17% | [7]; [17] 28% | [7]; [18] 40% | [7]; at 50.0 µM -27.6% | [8]; at 1.2 µM 42% | [8]; at 3.7 µM 27% | [8]; at 11.0 µM 35% | [8]; at 33.0 µM 21% | [8]; at 100.0 µM 18% | [9]; [17] 7% | [9]; [18] 21% | [9]; at 50.0 µM -5.65% | [10]; at 1.2 µM -8% | [10]; at 3.7 µM -14% | [10]; [17] 24% | [10]; at 11.0 µM -28% | [10]; at 33.0 µM -21% | [10]; [18] 29% | [10]; at 50.0 µM -24.1% | [10]; at 100.0 µM -20% | [11]; at 1.2 µM -40% | [11]; at 3.7 µM -33% | [11]; at 11.0 µM -50% | [11]; at 33.0 µM -49% | [11]; at 100.0 µM -53% | [12]; at 1.2 µM 29% | [12]; at 3.7 µM 23% | [12]; at 11.0 µM 14% | [12]; at 33.0 µM 10% | [12]; at 100.0 µM 12% | [13]; at 1.2 µM 6% | [13]; at 3.7 µM 2% | [13]; at 11.0 µM -18% | [13]; at 33.0 µM -16% | [13]; at 100.0 µM -11% | [14]; [17] 65% | [14]; at 50.0 µM -12.5% | [15]; at 1.2 µM -16% | [15]; at 3.7 µM -22% | [15]; at 11.0 µM -13% | [15]; at 33.0 µM -39% | [15]; at 100.0 µM -46%
active: [14]; [18] 78%

CC(=O)OCC(C)Cc1cc2c(cc1Br)OCO2 (stereo not drawn)
active: [7]; [18] 72% | [7]; at 50.0 µM 91.3% | [11]; at 100.0 µM 89%
inactive: [1]; at 1.2 µM -6% | [1]; at 3.7 µM -11% | [1]; at 11.0 µM -8% | [1]; at 33.0 µM -3% | [1]; at 100.0 µM 19% | [16]; at 1.2 µM 1% | [16]; at 3.7 µM -5% | [16]; at 11.0 µM 6% | [16]; at 33.0 µM -2% | [16]; at 100.0 µM -13% | [3]; at 1.2 µM -3% | [3]; at 3.7 µM -9% | [3]; at 11.0 µM -8% | [3]; at 33.0 µM -9% | [3]; at 100.0 µM 16% | [4]; at 1.2 µM -16% | [4]; at 3.7 µM -19% | [4]; [17] 2% | [4]; at 11.0 µM -23% | [4]; at 33.0 µM -13% | [4]; [18] 19% | [4]; at 50.0 µM 31.6% | [4]; at 100.0 µM 38% | [5]; at 1.2 µM -3% | [5]; at 3.7 µM -4% | [5]; [17] 0% | [5]; at 11.0 µM -6% | [5]; at 33.0 µM -11% | [5]; [18] 37% | [5]; at 50.0 µM 3.8% | [5]; at 100.0 µM -10% | [6]; at 1.2 µM 4% | [6]; at 3.7 µM -3% | [6]; at 11.0 µM 9% | [6]; at 33.0 µM 12% | [6]; at 100.0 µM 56% | [7]; [17] 1% | [8]; at 1.2 µM -7% | [8]; at 3.7 µM -9% | [8]; at 11.0 µM -16% | [8]; at 33.0 µM -16% | [8]; at 100.0 µM -15% | [9]; [17] -1% | [9]; [18] 12% | [9]; at 50.0 µM 4.65% | [10]; at 1.2 µM -2% | [10]; at 3.7 µM 3% | [10]; [17] 7% | [10]; at 11.0 µM 2% | [10]; at 33.0 µM 2% | [10]; [18] 43% | [10]; at 50.0 µM 19.8% | [10]; at 100.0 µM 21% | [11]; at 1.2 µM -1% | [11]; at 3.7 µM 0% | [11]; at 11.0 µM 7% | [11]; at 33.0 µM 20%
